Source: PubChem BioAssay (NCI)
The panel holds about 79,000 compounds, 15% with a hit somewhere; the sample as a whole holds those more often. Values without a mark were called inactive. Active and inactive are the calls of the source. No stated cut-off is given here; in the data, active means growth inhibition above about 70%; inactive means the rest.

Test: NCI Yeast Anticancer Drug Screen. Data for the rad52 strain (AID 147);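 further: 0% = growth of vehicle-treated control cultures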
Settings: S. cerevisiae rad52 mutant growth inhibition; at 33.0 µM; active compounds read high
Summary of the method: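 Measured: yeast growth inhibition. System: strain with a defined DNA damage repair alteration. Reference: vehicle-treated control cultures.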

Structure (SMILES) | growth inhibition
CC(C)C(=O)CC(Sc1ccc(N)cc1)c1ccccc1 (stereo not given) | 47%
CC(C)OP(=O)(OC(C)C)/C(Cl)=N/Nc1ccc([N+](=O)[O-])cc1 | 90% (active)
O=[N+]([O-])c1cc(Cl)ccc1S(=O)(=O)c1ccc(Cl)cc1[N+](=O)[O-] | 86% (active)
CCCCCCNCCCNc1c2cc(OC)ccc2nc2cccc([N+](=O)[O-])c12 | 93% (active)
N#CCC(=O)N/N=C(\c1ccccc1)C(c1ccccc1)C1(O)C(=O)Nc2c(Cl)ccc(Cl)c21 (stereo not given) | 9%
CN(C)CCNCCCNc1c2ccccc2nc2cccc([N+](=O)[O-])c12 | 89% (active)
CCC[CH2][Ge]([CH2]CCC)([CH2]CCC)[O]C(=O)C(O)c1ccccc1 (stereo not given) | 88% (active)
COc1ccc(-c2cc(-c3cc(C)cc(Cl)c3O)nc3[nH]c(=S)[nH]c(=S)c23)cc1 | 15%
O=[N+]([O-])c1ccc(/C=C\c2ccc3c(c2)OCO3)c([N+](=O)[O-])c1 | 54%
O=C1c2ccccc2N2OC3(N4CCCC4)CCCCC3C12c1ccccc1 (stereo not given) | 17%
CC(C)OC(=O)NNc1cc(Cl)ccc1Cl | 38%
Cc1oc2ccccc2c(=O)c1Cn1nnc2ccccc21 | 9%
CC1(C)OC(=O)C(=Cc2ccc([N+](=O)[O-])s2)C(=O)O1 | -14%
CCN(CC)CCCNc1ccc([N+](=O)[O-])c2nc3ccc(OC)cc3c(NCCCN(CC)CC)c12 | 11%
COc1cccc(/C=C2\S/C(=N/Nc3nc(-c4ccc([N+](=O)[O-])cc4)cs3)NC2=O)c1O | 72% (active)
